Data from the supplement of paper PMC10849652.
The full data set covers some 8,800 targets. This sample favours those with a hit. About 0.5% of all pairs of compound and target were hits. Values without a mark were called inactive.

Assays:
Assay in all cases: log2 fold change, soluble protein after heating vs DMSO (PISA); higher = thermal stabilisation; K562 lysate, 10 uM; active = over 0.2 and 3.5 SD of the protein, either way, in both replicates (recomputed)
lapatinib = compound: CS(=O)(=O)CCNCc1ccc(-c2ccc3ncnc(Nc4ccc(OCc5cccc(F)c5)c(Cl)c4)c3c2)o1 [lapatinib]
Procedure, shortened: (§1)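 Following dounce homogenisation of K562 pellets in PBS pH 7.4 with 1 mM MgCl2, crude extract at 1 mg/mL protein was incubated for 30 min with 10 μM compound. Aliquots were then heated for 3 min over 48°C-58°C and pooled, NP-40 was added to 0.5% at 4°C, and soluble protein was recovered as the supernatant at 21,000xg for 90 min. Channel-sum-equalised TMTpro 16plex LC-MS/MS quantified this protein. Each value, from duplicates, is a log-two fold change in thermal stability relative to solvent controls.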

pictilisib = compound: CS(=O)(=O)N1CCN(Cc2cc3nc(-c4cccc5[nH]ncc45)nc(N4CCOCC4)c3s2)CC1 [pictilisib]
Procedure, shortened: as §1

crizotinib = compound: C[C@@H](Oc1cc(-c2cnn(C3CCNCC3)c2)cnc1N)c1c(Cl)ccc(F)c1Cl [crizotinib]
Procedure, shortened: as §1

[1] = compound: C[C@H](C1=CC=C(C=C1)C(=O)NC2=C3C=CNC3=NC=C2)N
Procedure, shortened: as §1

duvelisib = compound: C[C@H](Nc1ncnc2nc[nH]c12)c1cc2cccc(Cl)c2c(=O)n1-c1ccccc1 [duvelisib]
Procedure, shortened: as §1

gandotinib = compound: Cc1cc(Nc2cc(CN3CCOCC3)c3nc(C)c(Cc4ccc(Cl)cc4F)n3n2)n[nH]1 [gandotinib]
Procedure, shortened: as §1

tozasertib = compound: Cc1cc(Nc2cc(N3CCN(C)CC3)nc(Sc3ccc(NC(=O)C4CC4)cc3)n2)n[nH]1 [tozasertib]
Procedure, shortened: as §1

doramapimod = compound: Cc1ccc(-n2nc(C(C)(C)C)cc2NC(=O)Nc2ccc(OCCN3CCOCC3)c3ccccc23)cc1 [doramapimod]
Procedure, shortened: as §1

bafetinib = compound: Cc1ccc(NC(=O)c2ccc(CN3CC[C@H](N(C)C)C3)c(C(F)(F)F)c2)cc1Nc1nccc(-c2cncnc2)n1 [bafetinib]
Procedure, shortened: as §1

[2] = compound: Cc1cccc(CC(=O)N2CCc3c2ccc(-c2cn(C)c4ncnc(N)c24)c3F)n1
Procedure, shortened: as §1

nilotinib = compound: Cc1cn(-c2cc(NC(=O)c3ccc(C)c(Nc4nccc(-c5cccnc5)n4)c3)cc(C(F)(F)F)c2)cn1 [nilotinib]
Procedure, shortened: as §1

[3] = compound: Cc1nc(Nc2n[nH]c3c2CN(C(=O)N[C@H](CN(C)C)c2ccccc2)C3(C)C)c2sccc2n1
Procedure, shortened: as §1

dasatinib = compound: Cc1nc(Nc2ncc(C(=O)Nc3c(C)cccc3Cl)s2)cc(N2CCN(CCO)CC2)n1 [dasatinib]
Procedure, shortened: as §1

[4] = compound: Cc1ncc(-c2ccnc(Nc3ccc(S(C)(=O)=O)cc3)n2)n1C(C)C
Procedure, shortened: as §1

[5] = compound: Cn1cc(-c2ccc3c(c2)CCN3C(=O)Cc2cccc(C(F)(F)F)c2)c2c(N)ncnc21
Procedure, shortened: as §1

quisinostat = compound: Cn1cc(CNCC2CCN(c3ncc(C(=O)NO)cn3)CC2)c2ccccc21 [quisinostat]
Procedure, shortened: as §1

tipifarnib = compound: Cn1cncc1[C@@](N)(c1ccc(Cl)cc1)c1ccc2c(c1)c(-c1cccc(Cl)c1)cc(=O)n2C [tipifarnib]
Procedure, shortened: as §1

[6] = compound: NC(=O)Nc1cc(-c2cccc(F)c2)sc1C(=O)N[C@H]1CCCNC1
Procedure, shortened: as §1

[7] = compound: NC(=O)c1cnc(N[C@@H]2CCCC[C@@H]2N)nc1Nc1cccc(-n2nccn2)c1
Procedure, shortened: as §1

[8] = compound: NC1(c2ccc(-c3nc4ccn5c(=O)[nH]nc5c4cc3-c3ccccc3)cc2)CCC1
Procedure, shortened: as §1

UniProt Q8NEM2, sequence (Q8NEM2 whole entry, looked up): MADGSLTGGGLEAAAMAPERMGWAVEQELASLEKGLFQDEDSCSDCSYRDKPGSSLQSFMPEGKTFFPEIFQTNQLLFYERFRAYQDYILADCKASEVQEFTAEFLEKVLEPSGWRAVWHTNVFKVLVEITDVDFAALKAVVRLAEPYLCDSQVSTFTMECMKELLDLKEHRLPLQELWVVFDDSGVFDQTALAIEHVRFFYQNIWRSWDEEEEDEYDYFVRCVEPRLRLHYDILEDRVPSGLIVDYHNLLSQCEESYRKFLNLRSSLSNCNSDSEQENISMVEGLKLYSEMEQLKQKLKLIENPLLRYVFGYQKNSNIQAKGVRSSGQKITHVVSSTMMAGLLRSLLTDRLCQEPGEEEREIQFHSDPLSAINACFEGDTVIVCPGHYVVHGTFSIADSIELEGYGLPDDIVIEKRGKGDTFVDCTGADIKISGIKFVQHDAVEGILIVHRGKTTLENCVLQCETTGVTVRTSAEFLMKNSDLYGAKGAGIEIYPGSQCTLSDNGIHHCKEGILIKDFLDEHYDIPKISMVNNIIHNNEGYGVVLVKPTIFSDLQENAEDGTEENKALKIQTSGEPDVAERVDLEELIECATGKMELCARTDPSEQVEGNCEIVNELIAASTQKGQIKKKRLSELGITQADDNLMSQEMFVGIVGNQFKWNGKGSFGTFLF
UniProt Q13573, sequence (Q13573 whole entry, looked up): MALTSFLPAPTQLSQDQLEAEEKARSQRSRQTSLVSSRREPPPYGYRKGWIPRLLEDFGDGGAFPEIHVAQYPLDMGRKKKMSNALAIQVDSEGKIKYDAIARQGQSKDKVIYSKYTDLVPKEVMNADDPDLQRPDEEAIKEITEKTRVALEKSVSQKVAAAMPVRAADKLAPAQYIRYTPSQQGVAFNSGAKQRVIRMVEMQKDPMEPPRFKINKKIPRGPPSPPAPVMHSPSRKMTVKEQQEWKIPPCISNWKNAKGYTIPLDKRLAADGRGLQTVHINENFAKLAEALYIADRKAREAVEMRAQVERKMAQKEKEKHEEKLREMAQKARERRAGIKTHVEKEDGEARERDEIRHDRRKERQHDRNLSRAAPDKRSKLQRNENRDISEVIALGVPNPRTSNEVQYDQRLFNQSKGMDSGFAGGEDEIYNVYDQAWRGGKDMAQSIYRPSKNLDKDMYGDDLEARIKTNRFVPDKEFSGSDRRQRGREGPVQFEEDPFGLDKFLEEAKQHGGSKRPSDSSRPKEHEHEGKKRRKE
UniProt Q9UJC5, sequence (Q9UJC5 whole entry, looked up): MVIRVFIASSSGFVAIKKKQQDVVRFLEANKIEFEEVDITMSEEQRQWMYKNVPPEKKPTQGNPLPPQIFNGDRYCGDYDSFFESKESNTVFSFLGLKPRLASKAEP
UniProt P05455, sequence (P05455 whole entry, looked up): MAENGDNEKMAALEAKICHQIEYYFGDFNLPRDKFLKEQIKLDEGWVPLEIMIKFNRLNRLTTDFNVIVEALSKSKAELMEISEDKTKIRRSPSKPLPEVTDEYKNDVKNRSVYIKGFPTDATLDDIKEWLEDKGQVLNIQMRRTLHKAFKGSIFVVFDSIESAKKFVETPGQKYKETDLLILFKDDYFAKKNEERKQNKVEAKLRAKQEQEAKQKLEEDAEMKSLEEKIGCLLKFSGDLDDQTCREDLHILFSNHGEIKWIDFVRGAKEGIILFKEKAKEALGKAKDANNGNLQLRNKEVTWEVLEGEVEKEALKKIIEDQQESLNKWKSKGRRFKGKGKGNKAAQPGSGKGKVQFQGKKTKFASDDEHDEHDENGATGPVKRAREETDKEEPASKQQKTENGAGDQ
UniProt Q8N1F8, sequence (Q8N1F8 whole entry, looked up): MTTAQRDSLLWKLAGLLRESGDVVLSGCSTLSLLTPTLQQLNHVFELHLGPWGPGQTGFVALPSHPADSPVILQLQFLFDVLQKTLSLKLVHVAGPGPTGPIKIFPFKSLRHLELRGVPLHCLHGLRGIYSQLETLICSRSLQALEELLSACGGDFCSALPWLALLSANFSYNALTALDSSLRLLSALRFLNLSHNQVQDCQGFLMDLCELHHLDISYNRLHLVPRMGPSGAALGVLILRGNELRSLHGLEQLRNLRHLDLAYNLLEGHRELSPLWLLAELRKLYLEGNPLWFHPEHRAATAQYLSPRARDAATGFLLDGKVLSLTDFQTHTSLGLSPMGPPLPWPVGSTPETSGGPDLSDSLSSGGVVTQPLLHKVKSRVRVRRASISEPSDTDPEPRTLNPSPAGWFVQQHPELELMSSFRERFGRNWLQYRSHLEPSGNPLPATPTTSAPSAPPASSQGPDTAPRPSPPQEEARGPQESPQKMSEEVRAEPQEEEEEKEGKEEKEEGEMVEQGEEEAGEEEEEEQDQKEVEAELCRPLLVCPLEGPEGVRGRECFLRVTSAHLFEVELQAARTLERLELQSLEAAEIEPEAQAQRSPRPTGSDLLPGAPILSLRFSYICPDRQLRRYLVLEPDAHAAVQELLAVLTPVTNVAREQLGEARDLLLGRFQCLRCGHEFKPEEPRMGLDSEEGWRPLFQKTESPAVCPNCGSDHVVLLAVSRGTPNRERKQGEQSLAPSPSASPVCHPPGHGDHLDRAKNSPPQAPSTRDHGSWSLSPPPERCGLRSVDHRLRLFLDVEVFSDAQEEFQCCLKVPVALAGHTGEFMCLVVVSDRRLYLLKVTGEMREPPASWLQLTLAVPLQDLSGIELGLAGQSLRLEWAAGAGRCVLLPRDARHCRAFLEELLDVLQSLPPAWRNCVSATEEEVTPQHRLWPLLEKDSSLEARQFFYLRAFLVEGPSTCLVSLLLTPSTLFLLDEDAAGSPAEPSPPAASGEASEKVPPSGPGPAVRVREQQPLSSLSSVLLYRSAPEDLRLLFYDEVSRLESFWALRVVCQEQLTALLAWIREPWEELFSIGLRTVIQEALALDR
UniProt Q86US8, sequence (Q86US8 whole entry, looked up): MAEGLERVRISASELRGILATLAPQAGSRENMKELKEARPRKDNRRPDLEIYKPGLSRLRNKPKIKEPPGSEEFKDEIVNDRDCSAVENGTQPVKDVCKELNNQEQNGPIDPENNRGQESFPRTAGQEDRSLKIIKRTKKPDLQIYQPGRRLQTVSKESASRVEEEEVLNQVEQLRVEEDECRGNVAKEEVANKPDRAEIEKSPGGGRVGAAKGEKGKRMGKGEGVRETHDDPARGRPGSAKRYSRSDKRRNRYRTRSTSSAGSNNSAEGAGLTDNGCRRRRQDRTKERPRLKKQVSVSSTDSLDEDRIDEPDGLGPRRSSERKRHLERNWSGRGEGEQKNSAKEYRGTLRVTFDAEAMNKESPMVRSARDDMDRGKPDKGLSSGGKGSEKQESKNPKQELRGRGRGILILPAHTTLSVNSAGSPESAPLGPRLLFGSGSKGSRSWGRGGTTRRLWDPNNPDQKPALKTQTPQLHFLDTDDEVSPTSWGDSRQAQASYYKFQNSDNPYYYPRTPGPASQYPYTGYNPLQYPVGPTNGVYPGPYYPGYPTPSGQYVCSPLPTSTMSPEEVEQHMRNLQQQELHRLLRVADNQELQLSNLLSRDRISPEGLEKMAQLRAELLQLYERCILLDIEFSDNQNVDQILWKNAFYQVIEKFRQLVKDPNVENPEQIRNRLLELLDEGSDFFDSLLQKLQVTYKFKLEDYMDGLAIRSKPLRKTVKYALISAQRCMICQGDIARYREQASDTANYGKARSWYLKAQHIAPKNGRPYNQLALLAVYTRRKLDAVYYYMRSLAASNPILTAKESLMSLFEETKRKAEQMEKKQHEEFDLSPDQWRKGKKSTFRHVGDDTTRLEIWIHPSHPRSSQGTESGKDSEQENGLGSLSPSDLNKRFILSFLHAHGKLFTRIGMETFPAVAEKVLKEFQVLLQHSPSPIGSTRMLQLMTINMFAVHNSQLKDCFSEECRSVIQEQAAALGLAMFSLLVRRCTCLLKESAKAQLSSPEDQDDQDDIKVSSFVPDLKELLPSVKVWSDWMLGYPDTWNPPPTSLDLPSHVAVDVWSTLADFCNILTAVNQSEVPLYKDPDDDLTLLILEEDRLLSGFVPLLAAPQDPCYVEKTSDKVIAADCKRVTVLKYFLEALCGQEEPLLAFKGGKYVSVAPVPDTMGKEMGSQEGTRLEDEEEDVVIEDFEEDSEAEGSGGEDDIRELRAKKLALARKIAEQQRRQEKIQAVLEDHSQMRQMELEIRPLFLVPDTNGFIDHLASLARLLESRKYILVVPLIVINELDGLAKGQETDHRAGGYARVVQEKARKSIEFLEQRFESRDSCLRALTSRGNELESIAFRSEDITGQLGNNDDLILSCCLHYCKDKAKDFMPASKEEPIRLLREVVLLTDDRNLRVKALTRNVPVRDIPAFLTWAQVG
UniProt O14975, sequence (O14975 whole entry, looked up): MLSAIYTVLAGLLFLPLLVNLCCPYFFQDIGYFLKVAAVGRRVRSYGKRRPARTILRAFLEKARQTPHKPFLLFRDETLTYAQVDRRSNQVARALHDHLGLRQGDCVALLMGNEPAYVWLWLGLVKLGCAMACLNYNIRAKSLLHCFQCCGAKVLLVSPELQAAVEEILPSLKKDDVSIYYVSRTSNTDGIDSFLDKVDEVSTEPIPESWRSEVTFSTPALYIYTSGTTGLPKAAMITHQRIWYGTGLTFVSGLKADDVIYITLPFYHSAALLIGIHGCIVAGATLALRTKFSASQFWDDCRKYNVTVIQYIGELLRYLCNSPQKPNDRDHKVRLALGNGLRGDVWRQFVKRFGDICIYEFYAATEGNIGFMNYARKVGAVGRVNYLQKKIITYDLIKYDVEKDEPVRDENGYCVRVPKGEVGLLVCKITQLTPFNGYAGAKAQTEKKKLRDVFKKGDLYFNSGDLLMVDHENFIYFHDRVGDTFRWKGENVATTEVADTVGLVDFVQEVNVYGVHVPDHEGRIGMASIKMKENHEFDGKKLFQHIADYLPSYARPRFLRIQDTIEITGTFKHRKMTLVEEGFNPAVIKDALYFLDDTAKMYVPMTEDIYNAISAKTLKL
UniProt Q9NP77, sequence (Q9NP77 whole entry, looked up): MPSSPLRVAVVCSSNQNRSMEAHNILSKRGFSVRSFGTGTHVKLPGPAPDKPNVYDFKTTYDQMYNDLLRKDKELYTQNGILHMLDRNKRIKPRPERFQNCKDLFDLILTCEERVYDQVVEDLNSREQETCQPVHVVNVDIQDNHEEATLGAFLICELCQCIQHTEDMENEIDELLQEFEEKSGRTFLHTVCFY

Row | Target | log2 fold change (lapatinib) | log2 fold change (pictilisib) | log2 fold change (crizotinib) | log2 fold change [1] | log2 fold change (duvelisib) | log2 fold change (gandotinib) | log2 fold change (tozasertib) | log2 fold change (doramapimod) | log2 fold change (bafetinib) | log2 fold change [2] | log2 fold change (nilotinib) | log2 fold change [3] | log2 fold change (dasatinib) | log2 fold change [4] | log2 fold change [5] | log2 fold change (quisinostat) | log2 fold change (tipifarnib) | log2 fold change [6] | log2 fold change [7] | log2 fold change [8]
1 | SPNS1 (UniProt Q9H2V7) | 0.025 | -0.038 | -0.004 | -0.042 | 0.04 | 0.032 | -0.073 | 0.014 | -0.054 | 0.052 | 0.04 | -0.025 | 0 | -0.017 | 0.028 | -0.039 | 0.069 | -0.032 | 0.013 | -0.005
2 | SH3BGRL2 (UniProt Q9UJC5) | 0.021 | 0.012 | -0.025 | 0.342 (active) | -0.007 | -0.116 | -0.078 | 0.021 | -0.058 | -0.184 | -0.001 | -0.001 | 0.077 | -0.019 | -0.033 | -0.029 | 0.013 | 0.009 | -0.04 | 0.032
3 | TANGO6 (UniProt Q9C0B7) | -0.054 | -0.002 | -0.065 | -0.102 | 0.005 | 0.037 | -0.023 | 0.014 | -0.064 | 0.115 | 0.042 | -0.056 | -0.006 | 0.019 | 0.025 | -0.056 | 0.044 | 0.046 | -0.037 | -0.001
4 | SSB (UniProt E7ERC4) | -0.151 | -0.15 | -0.103 | 1.41 (active) | 0.141 | -0.263 | -0.028 | 0.032 | -0.271 | -0.121 | -0.059 | 0.165 | 0.007 | 0.198 | -0.078 | -0.198 | 0.171 | 0.152 | -0.108 | -0.128
5 | SLC27A2 (UniProt O14975) | 0.063 | -0.049 | -0.092 | -0.067 | 0.031 | 0.286 | 0.117 | 0.064 | 0.015 | -0.014 | 0.056 | -0.027 | 0.038 | -0.053 | -0.011 | -0.078 | 0.031 | -0.06 | -0.033 | 0.029
6 | SMG6 (UniProt Q86US8) | 0.009 | -0.032 | 0.028 | -0.097 | -0.1 | 0.025 | -0.096 | 0.051 | -0.049 | 0.039 | -0.067 | 0.028 | 0.048 | 0.079 | 0.082 | -0.05 | -0.065 | 0.028 | 0.065 | 0.011
7 | SNX6, A0A0A0MRI2 | -0.008 | 0.018 | -0.062 | 0.2 | 0.003 | -0.134 | 0.022 | -0.012 | -0.04 | -0.088 | -0.021 | 0.009 | 0.003 | 0.03 | 0.027 | -0.003 | 0.007 | -0.015 | 0.016 | 0.016
8 | TARBP2 (UniProt Q15633) | 0.035 | -0.098 | -0.092 | 0.001 | 0.07 | -0.08 | -0.057 | 0.028 | -0.028 | 0.022 | 0.003 | 0.019 | -0.038 | 0.005 | -0.056 | -0.106 | -0.067 | 0.065 | -0.029 | 0.056
9 | SSB (UniProt P05455) | -0.024 | 0.015 | 0.046 | 0.05 | -0.01 | -0.03 | 0.009 | -0.032 | 0.017 | -0.036 | -0.013 | -0.014 | -0.008 | 0.006 | -0.018 | 0.099 | 0.022 | 0.001 | -0.013 | 0.012
10 | SHCBP1 (UniProt Q8NEM2) | 0.061 | 0.046 | -0.029 | -0.043 | 0.028 | -0.031 | 0.059 | 0.028 | -0.073 | 0.078 | -0.051 | -0.024 | -0.071 | -0.043 | 0.026 | -0.019 | -0.035 | -0.009 | -0.019 | -0.016
11 | SPR (UniProt P35270) | -0.015 | 0.472 (active) | 0.276 | -0.029 | -0.059 | 0.467 (active) | 0.025 | -0.06 | -0.09 | -0.117 | -0.063 | 0.01 | 0.201 | 0.012 | 0.075 | 0.077 | 0.035 | 0.01 | 0.02 | 0.009
12 | SSU72 (UniProt Q9NP77) | -0.02 | 0.008 | -0.042 | -0.288 (active) | -0.004 | 0.134 | -0.074 | 0.057 | -0.052 | 0.166 | 0.031 | -0.007 | -0.008 | -0.028 | 0.037 | -0.002 | 0.02 | -0.021 | -0.013 | 0.041
13 | STK39 (UniProt Q9UEW8) | 0.011 | -0.038 | -0.063 | -0.012 | 0.087 | -0.044 | 0.021 | 0.032 | -0.03 | 0.057 | -0.104 | 0.071 | -0.045 | -0.024 | 0.046 | -0.084 | -0.053 | 0.053 | 0.058 | -0.082
14 | STK11IP (UniProt Q8N1F8) | 0.022 | 0.012 | -0.022 | 0.004 | -0.052 | -0.019 | -0.014 | 0.037 | -0.008 | 0.036 | 0.065 | 0.001 | -0.053 | -0.045 | -0.016 | -0.029 | -0.033 | -0.012 | -0.014 | 0.037
15 | SNW1 (UniProt Q13573) | 0.019 | -0.002 | 0.002 | 0.155 | -0.018 | -0.037 | -0.01 | -0.002 | -0.002 | -0.007 | 0.002 | -0.009 | 0.024 | -0.036 | -0.015 | 0.012 | 0.009 | -0.016 | -0.01 | -0.01
16 | SUZ12 (UniProt Q15022) | 0.015 | 0.043 | -0.021 | 0.048 | -0.016 | 0.027 | 0.006 | 0 | -0.113 | 0.009 | 0.03 | -0.025 | 0.037 | -0.013 | -0.008 | -0.005 | 0.016 | -0.007 | -0.013 | -0.026
